In PubChem BioAssay AID1571 (National Center for Advancing Translational Sciences (NCATS), 2009):
Values joined by “and” are separate entries in the source; they are usually repeats but may differ in a detail not shown here. Equal entries are not always repeated. Results filed as inconclusive are left out. Where a call stands in place of a potency, no number is given. Values without a mark were called inactive. Active and inactive are the calls of the source. The call rests on the fitted dose curve; in most records, active means well fitted curve in the direction sought with a large enough effect; inconclusive means small, poorly fitted or top-dose-only effect, or effect the other way; inactive means flat fitted curve, though single readings scatter.

Test: Total Fluorescence Confirmation Counterscreen for Inhibitors of the Interaction of Thyroid Hormone Receptor and Steroid Receptor Coregulator 2, Fluorescein Fluoroprobe
Conditions: TRbeta/SRC2-fluorescein mix, total fluorescence interference; series mostly up to 92.2 µM
Text: NIH Molecular Libraries Probe Production Network [MLPCN] NIH Chemical Genomics Center [NCGC] MLPCN Grant: DK058080 Assay Provider: R. Kip Guy, St. Jude Children's Research Hospital NCGC Assay Overview: Thyroid receptor (TR) regulates many homeostatic processes including basal metabolism, cardiovascular function, body weight, and lipid trafficking. TR modulators are potential therapeutics for obesity and hyperlipidemias but current thyroid analogs have undesirable side effects, particularly cardiac stimulation. To identify inhibitors that specifically prevent the interaction of TR with the steroid receptor coregulator 2 (SRC2), a fluorescence polarization assay was screened (Arnold et al., 2006). This assay detects interaction of the ligand-binding domain of human TRbeta with a fluorescein labeled SRC2 peptide, corresponding to a 20 amino acid region of the nuclear receptor interaction domain. Total fluorescence (555 nm excitation and 632 nm emission) was measured to identify potential fluorescent and light absorbing compounds. Such compounds may be artifacts that interfere with the fluorescence polarization assay. This assay is a confirmation assay for AID 1479. Arnold, L. A.; Estebanez-Perpina, E.; Togashi, M.; Shelat, A.; Ocasio, C. A.; McReynolds, A. C.; Nguyen, P.; Baxter, J. D.; Fletterick, R. J.; Webb, P.; Guy, R. K. A high-throughput screening method to identify small molecule inhibitors of thyroid hormone receptor coactivator binding. Sci STKE 2006, p 13.
NCGC Assay Protocol Summary: For screening, 5 uL/well 0.6 uM TRbeta and 20 nM SRC2 Fluorescein in protein buffer (20mM Tris hydrochloride, 100mM NaCl, 10% glycerol, 1mM EDTA, 0.01% NP-40, 1mM DTT, 1uM T3 and 5% DMSO) was dispensed into black solid 1536-well plates (Grenier) using a solenoid-based dispenser. Following transfer of 23 nL compound or DMSO vehicle by a pin tool, the plates were centrifuged 15 s at 1000 RPM and incubated 5 hr at ambient temperature. The plates were read by an Envision (Perkin Elmer) to detect fluorescence polarization of SRC2 Fluorescein (480 nm excitation and 535 nm emission). Data were normalized to unbound (all components except TRbeta) and bound SRC2 Fluorescein controls. Total fluorescence (TF) was calculated as follows: TF = S + 2P where S and P are fluorescence readings in the parallel and perpendicular channels, respectively. In this assay, we provide % activity data for each concentration as well as potencies for the active compounds.

SMILES	total fluorescence change, positive = fluorescent	Potency
O=C(O)/C=C/C(=O)Nc1ccc(OC(F)(F)F)cc1Br	17.7% [at 0.0112 µM]	
COC(=O)c1ccccc1-c1ccc(C(c2c(C)[nH][nH]c2=O)c2c(C)[nH][nH]c2=O)o1	15.2% [at 5.76 µM]	
Nc1c(C(=O)NCc2ccco2)c2nc3ccccc3nc2n1CCc1ccccc1		inactive
C=CCNC(=O)/C(C#N)=C\c1cc(Cl)c(OCC)c(OC)c1		inactive
COc1ccc2ccc3c(c2c1)N=CC1(O3)N(C)c2ccccc2C1(C)C (stereo not given)	-5.71% [at 0.0112 µM]	
CC1(C)C(N(O)C(=O)Nc2ccc(Cl)cc2)N(c2ccc(Cl)cc2)C(=O)N1CC(=O)NN (stereo not given)	17.6% [at 11.6 µM]	
Cc1ccc(-c2nc(S(=O)(=O)c3ccc(F)cc3)c(SCC(=O)NCC3CCCO3)o2)cc1 (stereo not given)		inactive
Cc1nc2c3cc(F)ccc3n(Cc3ccccc3F)c2s1		inactive
CN1c2ccccc2C(C)(C)C12C=Nc1c(ccc3ccccc13)O2 (stereo not given)		inactive
CN1CCc2ccc3c4c2[C@]1(C)Cc1cccc(c1-4)OCO3		100 µM [fluorescent] (active)
C=CCNC(=O)/C(C#N)=C/c1c(C)nn(-c2ccc(Cl)cc2)c1Cl		inactive
O=C1CCCC(O)=C1N=Nc1cccc(S(=O)(=O)N2CCOCC2)c1		inactive
O=c1[nH]c(Nc2ccccc2)cc2ccccc12		35.5 µM [fluorescent] (active)
C=CCSc1nnc2n(-c3ccccc3OC)c(=O)c3c4c(sc3n12)CCC4		inactive
Cn1cc[nH]c1=S		inactive
O=C(O)[C@H]1CN(CCCP(=O)(O)O)CCN1		inactive
Cn1c(CCN2CCCCC2)nc2cc(NS(=O)(=O)c3ccc(Cl)cc3)ccc21	13% [at 0.0112 µM]	
CCN(CC)S(=O)(=O)c1cccc(N=NC2=C(O)CCCC2=O)c1	7.56% [at 0.0112 µM]	
CC1=NN(c2ccc(F)cc2)C(=O)C1C(c1cccc(O)c1)c1c(C)[nH]n(-c2ccc(F)cc2)c1=O (stereo not given)		inactive
Cc1ccccc1Nc1cc2ccccc2c(=O)[nH]1		25.1 µM [fluorescent] (active) and 44.7 µM [fluorescent] (active)

SMILES	total fluorescence change, positive = fluorescent	Potency
C/C(=C\C(=O)c1ccccc1)Nc1ccc(O)cc1	10.3% [at 11.6 µM]	
COc1ccc(C(=O)Oc2ccc(C(c3c(C)[nH][nH]c3=O)c3c(C)[nH][nH]c3=O)cc2OC)cc1		inactive
Cc1c(C#N)c(O)n(CCO)c(=O)c1N=Nc1ccc2c(c1)COC2=O		inactive
COC(=O)/C(=C/Nc1ccc(O)cc1)[N+](=O)[O-]	0.349% [at 5.76 µM]	
COc1ccc2c(c1)-c1nc(/N=C/c3c(O)ccc4ccccc34)sc1CC2	29.6% [at 5.76 µM]	
CCSc1ncc(Cl)c(C(=O)Nc2nc3ccc(OC)cc3s2)n1		inactive
CCOc1ccc(C2=Cc3cc(OC)c(OC)cc3C(=C(Cl)Cl)O2)cc1		inactive
Cn1c(NNC(=O)c2c(F)cccc2F)cc(=O)n(C)c1=O		inactive
CCCCCCN=CC1=C(O)CC(C)(C)CC1=O	-5.99% [at 0.0112 µM]	
O=C(NNc1cc(N2CCOCC2)nc(N2CCOCC2)n1)c1ccc([N+](=O)[O-])cc1	19.9% [at 11.6 µM]	
COn1c2c(c3c4nonc4ccc31)CCCC2		inactive
Cc1cc2c(NC(=O)Nc3ccccc3)cccc2nn1	9.99% [at 0.0112 µM]	
COc1cc(C(c2c(C)[nH][nH]c2=O)c2c(C)[nH][nH]c2=O)ccc1OC(=O)c1cccc(C)c1		inactive
Nc1cccnc1Sc1cc(Cl)c(Cl)cc1Cl		inactive
Cc1nc2ccccc2n2c(O)c(CC(=O)O)cc12		12.6 µM [fluorescent] (active)
COc1ccc(C(=O)/C=C/Nc2ccc(S(=O)(=O)Nc3ncccn3)cc2)cc1	8.87% [at 0.0112 µM]	
COc1ccccc1Nc1cc2ccccc2c(=O)[nH]1		44.7 µM [fluorescent] (active)
Cc1ccc(OC(=S)Nc2ccc(O)cc2)cc1		inactive
Cc1nnc(SCC(=O)Nc2ccc(N(C)C)cc2)[nH]c1=O		inactive
CC(=O)c1cccc(NC(=O)COC(=O)c2ccc(S(C)(=O)=O)c([N+](=O)[O-])c2)c1	9.6% [at 11.6 µM]	
